# High-throughput results deposited in PubChem by The Scripps Research Institute Molecular Screening Center.
# The list is not random: actives were taken first. Their share in the collection is about 2.8%.
# PAFAH1B3 FP inh – PAFAH1B3 enzyme inhibitors, primary screen, biochemical, fluorescence polarization, human; Platelet-activating factor acetylhydrolase IB subunit alpha1 (Homo sapiens), Q15102; recombinant PAFAH1B3, FP-rhodamine probe; inhibition, % at 3.39 µM; 340,000 compounds, 0.28% hits;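 active means inhibition above the screen-wide average of all tested compounds plus 3 SD, cut at about 25% in these data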
# PAFAH2 inh – PAFAH2 enzyme inhibitors, primary screen, biochemical, fluorescence polarization, human. AID 492956, 2010. Platelet-activating factor acetylhydrolase 2, cytoplasmic (Homo sapiens), Q99487. inhibition, % at 3.39 µM. recombinant PAFAH2, FP-rhodamine activity probe. 340,000 compounds, 0.99% hits;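 active means inhibition above the mean over all tested compounds plus 3 SD, cut at about 30% in these data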;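 further: inhibitors block probe labeling of enzyme so polarization drops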
# Fam108B counter – mouse Fam108B serine hydrolase inhibitors, primary screen, counter-screen for RBBP9 inhibitor project, biochemical, fluorescence polarization. inhibition, % at 9.51 µM. AID 1947, 2009. 300,000 compounds, 0.33% hits. recombinant Fam108B, FP-Rh probe fluorescence polarization;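 active means inhibition above the screen mean inhibition plus 3 SD, computed separately per campaign, cut at about 18% in these data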;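 further: inhibitors lower polarization as less probe binds the enzyme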
# PAFAH1B2 inh – PAFAH1B2 enzyme inhibitors, primary screen, biochemical, fluorescence polarization, human; recombinant PAFAH1B2, FP-rhodamine activity probe; inhibition, % at 3.39 µM; 340,000 compounds, 1.2% hits;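 active means inhibition above the mean of all tested compounds plus 3 SD, cut at about 24% in these data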
# PME-1 inh – PME-1 inhibitors via competitive probe labeling, primary screen, biochemical, fluorescence polarization, FP-Rh probe, HTS; AID 2130, 2009; 320,000 compounds, 0.53% hits; recombinant PME-1; inhibition, % at 5.9 µM;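 active means inhibition above the campaign mean of all compounds plus 3 SD, cut at about 26% in these data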;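 further: competitive labeling of PME-1 active site by serine hydrolase directed probe; inhibitors block probe labeling so polarization falls and inhibition rises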
# Target sequence (Q9Y570 whole entry, looked up): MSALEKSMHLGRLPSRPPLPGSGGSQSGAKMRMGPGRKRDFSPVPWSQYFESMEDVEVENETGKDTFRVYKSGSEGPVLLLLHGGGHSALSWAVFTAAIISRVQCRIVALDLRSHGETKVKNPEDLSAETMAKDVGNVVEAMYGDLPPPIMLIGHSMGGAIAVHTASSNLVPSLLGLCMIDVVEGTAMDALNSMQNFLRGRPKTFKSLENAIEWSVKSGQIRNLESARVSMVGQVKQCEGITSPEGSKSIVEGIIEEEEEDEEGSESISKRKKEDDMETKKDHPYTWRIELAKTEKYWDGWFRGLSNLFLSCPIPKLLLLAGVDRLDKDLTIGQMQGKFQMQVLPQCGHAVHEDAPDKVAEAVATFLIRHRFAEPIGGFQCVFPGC
# pPAFAH FP inh – pPAFAH enzyme inhibitors, primary screen, biochemical, fluorescence polarization, human | Platelet-activating factor acetylhydrolase (Homo sapiens), Q13093 | recombinant pPAFAH, FP-rhodamine probe fluorescence polarization | inhibition, % at 3.39 µM | 330,000 compounds, 1.5% hits | AID 463082, 2010;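 active means inhibition above the mean inhibition across the screen plus 3 SD, cut at about 25% in these data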;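 further: inhibitors block binding of the rhodamine activity-based probe so polarization drops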
# PAFAH2 confirm – PAFAH2 enzyme inhibitors, confirmation, biochemical, fluorescence polarization, human; AID 493030, 2011; recombinant PAFAH2, FP-rhodamine activity probe; inhibition, % at 3.39 µM; shares compounds with PAFAH2 inh; 2,300 compounds, 65% hits;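 active means mean inhibition over three repeats above a set limit taken from the earlier primary screen, cut at about 30% in these data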;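 further: inhibitor blocks binding of rhodamine activity probe so polarization falls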
# A number is an active result; i = inactive; nt = not tested or not shown.
SMILES,PAFAH1B3 FP inh,PAFAH2 inh,Fam108B counter,PAFAH1B2 inh,PME-1 inh,pPAFAH FP inh,PAFAH2 confirm
N/C(Cc1cccc2ccccc12)=N\OC(=O)c1cccs1,i,i,i,i,i,i,nt
O=C(NCc1ccco1)c1ccccc1NS(=O)(=O)c1ccc(Cl)s1,i,i,i,i,i,i,nt
CC(=O)N1CCOc2ccc(S(=O)(=O)NCCc3cccc(C)c3)cc21,i,i,i,i,i,i,nt
O=C(NNC(=O)c1cc(Cl)ccc1O)c1cccs1,i,76.5,i,i,i,i,72.7
O=C(N/N=C/c1ccc2cccc(OCc3ccccc3)c2n1)c1ccc(Cl)cc1,i,i,i,i,i,i,nt
Cc1nc(NC(=O)COC(=O)C2CC2C)c(Cl)cc1Cl (configuration not stated),i,34,nt,i,nt,i,i
O=C(COC(=O)/C=C/c1ccc(Cl)cc1)NC1CC1,i,52,nt,i,nt,i,34
O=C(COC(=O)c1cc(S(=O)(=O)N2CCOCC2)ccc1F)Nc1ccc(Cl)cn1,i,i,nt,i,i,i,nt
O=c1oc(-c2ccco2)nc2ccccc12,i,i,i,i,i,i,nt
O=c1[nH][nH]c(=O)c2c(NS(=O)(=O)c3ccccc3)cccc12,i,i,i,i,i,i,nt
CC[C@H](C)[C@@H](C(=O)NCCCCCCCCCCC(=O)N1CCN(C(=O)OC(C)(C)C)CC1)n1cc(CCCCCNC(=O)OC(C)(C)C)nn1,i,i,i,i,i,i,nt
O=C(NC(=S)NNC(=O)c1ccccc1O)c1ccc([N+](=O)[O-])cc1,i,31.8,i,i,i,i,i
Cc1cc(C(=O)OCC(=O)NC(C)c2ccccc2)c(C)o1 (configuration not stated),i,32,i,i,i,i,i
CCOc1ccc(C(=O)OCC(=O)NC2CCCC2)cc1OCC,i,84,i,i,i,i,82
NC(=O)c1sc2nc3c(c(-c4ccco4)c2c1N)CCC3,i,44,i,i,i,i,i
O=C(COC(=O)C1=COCCO1)Nc1cc(Cl)c(Cl)cc1Cl,i,38,nt,i,nt,i,33
COc1ccc(CN(C)C(=O)CCc2ccc(S(=O)(=O)N3CCCCCC3)cc2)c(OC)c1,i,i,nt,i,i,i,nt
CCOc1ccc(C(=O)OC(C)CN2CCCCC2)cc1 (configuration not stated),i,56.6,i,i,i,i,i
O=C(NC(=S)NNC(=O)c1ccccc1O)c1cccs1,i,45.4,i,i,i,i,36.2
C[C@H](CO)N1C[C@H](C)[C@@H](CN(C)C(=O)Nc2ccc3c(c2)OCO3)Oc2c(NC(=O)Cc3ccccc3)cccc2C1=O,i,i,nt,i,nt,i,nt
CCOc1ccc(NC(=O)COC(=O)C2CC2C)cc1 (configuration not stated),i,60,nt,i,nt,i,47
COc1cc(C(=O)NNC(=S)NC(=O)c2ccc(F)cc2)cc(OC)c1OC,i,50.9,i,i,i,i,i
Cc1ccc2c(c1)-n1c(nc3cc(Cl)ccc3c1=O)C(Cc1ccccc1)NC2=O (configuration not stated),nt,nt,nt,nt,nt,i,nt
COc1cccc(C(=O)O/N=C(\N)c2ccccn2)c1,i,i,i,i,i,i,nt
Cc1cnc(C(=O)OCC(=O)Nc2cc(S(=O)(=O)N3CCOCC3)ccc2Cl)cn1,i,i,nt,i,nt,i,nt
COc1ccccc1C(=O)OCC(=O)NC1CCCC1,i,37.6,i,i,i,i,i
Cc1ccc(C(=O)NCC(=O)NC2CCC(C)CC2)s1 (configuration not stated),i,i,nt,i,i,i,nt
